This is a sample that favours compounds with a hit; in the whole collection about 3.8% have one here.
ATXN2 expr inh: ATXN2 expression inhibition; hit rate 0.72% among 360,000; HEK-293 ATXN2-luciferase reporter, luminescence, 24 h; Potency, µM (titrated, usually from 57 µM), for inactives: at the top dose activity change, negative = inhibition, actives largely listed as inhibitors; note: % is set by controls: 0 for no effect and ±100 for the full control effect; nearly all actives have a fitted effect of over 55% in size
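qHTS (up to 57 uM final) was run with 24 h compound exposure of reporter cells at 37 °C. Each well was multiplexed: SteadyGlo luminescence measured ATXN2-luciferase expression after a fluorogenic Gly-Phe-AFC viability readout (25 uM final).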
HepG2 tox: HepG2 cytotoxicity, counter-screen for TGF-b inhibitors | Potency, µM (titrated, usually from 46.1 µM), for the others: at the highest dose activity change, negative = cytotoxicity, usual class: cytotoxic | hit rate 0.76% among 410,000 | HepG2 CAGA-GFP viability, ATP luminescence, 18 h
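HepG2 CAGA-GFP cells (1000/well, DMEM with 1% FBS) received compound, then TGF-beta at 500 pg/mL final, and were incubated 18 hours at 37 degrees C. Viability was read by CellTiter-Glo luminescence. Media-only wells were set as complete cell-killing and DMSO as no toxicity.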
TGFb SMAD3 inh: TGF-b pathway inhibition; HepG2 CAGA-GFP TGF-b/SMAD3 reporter, GFP fluorescence, 18 h; TGF-beta stimulated, 500 pg/mL final; AID 588855; Potency, µM (titrated, usually from 46.1 µM), for the others: at the top dose activity, negative = inhibition, actives largely listed as inhibitors; hit rate 1.2% among 410,000; note: % is set by controls: 0 for no effect and ±100 for the full control effect; nearly all actives have a fitted effect of over 65% in size
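GFP signal (ex488/em500-530) from TGF-beta-stimulated HEPG2 CAGA-GFP cells, 500 pg/mL final, 18 h at 37 degrees C in DMEM plus 1% FBS, normalized to unstimulated and DMSO-stimulated controls.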
HT1080NT lethal: kills 2HG-producing HT-1080-NT fibrosarcoma cells. HT-1080-NT fibrosarcoma viability, CellTiter-Glo ATP luminescence, 48 h. AID 686970. hit rate 1.6% among 360,000. Potency, µM (titrated, usually from 46.1 µM), for the others: at the top dose activity, negative = less viability, hits mostly cytotoxic;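 note: NT is the 2HG producing partner of a matched IDH1 knockdown line; 0% = DMSO-treated cells and -100% = media-only wells without cells; nearly all actives have a fitted effect of over 55% in size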
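Read-out is CellTiter-Glo luminescence after 10 minutes at room temperature, following 48 hours' compound treatment of HT-1080-NT cells (750 cells/well, RPMI, 5% FBS, 37 degrees C).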
HT1080 IDH1KD tx: kills HT-1080 cells with IDH1 knockdown; HT-1080 IDH1 knockdown viability, ATP luminescence, 48 h; Potency, µM (doses to about 46.1 µM), without a hit: at the highest dose activity, negative = toxicity, most hits filed as cytotoxic; hit rate 2% among 360,000;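 note: 0% = DMSO wells and -100% = cell-free medium wells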
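% activity derives from luminescence (CellTiter-Glo), normalised to DMSO and no-cell wells. HT-1080-IDH1KD cells, 750/well, had 48 h compound exposure at 37 °C.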
ATXN viability: cell viability loss in ATXN counter-screen. S2 cells (HEK-293 line with an ATXN2-luciferase reporter) viability, CellTiter-Fluor protease fluorescence, 24 h. hit rate 0.49% among 400,000. Potency, µM (highest dose often 56.7 µM), hits mostly cytotoxic; note: nearly all actives have a fitted effect of over 40% in size
* hit, by the source's call; i = inactive; ? = inconclusive; nt = no result shown. Calls come from the whole dose curve; as a rule, active = well fitted curve in the direction sought with a large enough effect; inconclusive = small, poorly fitted or top-dose-only effect, or another doubt; inactive = no such curve, though single readings can be large; an effect the other way counts as inactive or inconclusive. Potency is the fitted concentration of half-maximal effect.

SMILES	ATXN2 expr inh	HepG2 tox	TGFb SMAD3 inh	HT1080NT lethal	HT1080 IDH1KD tx	ATXN viability
CCOc1cc(CNC(=O)c2ccc3c(c2)NC(=O)C2CCCCN32)cc(OCC)c1OCC (stereo unspecified)	-19%	-21%	-4%	nt	nt	i
CCN(CCNCC(O)COCc1ccc(Cl)cc1)c1cccc(C)c1 (stereo unspecified)	-17%	-92%	?	16µM*	?	i
Fc1ccc(NC(=S)N/N=C/c2ccc(F)c(F)c2)cc1	14%	15%	?	0%	11%	i
CC(=O)ON(C(C)=O)c1ccc(/C=C2\C=Cc3ccccc32)cc1	nt	-30%	-20%	nt	nt	nt
COc1ccccc1-c1sc2ccccc2c1-c1ccc(O)cc1	0%	-37%	11µM*	-4%	-12%	i
CC(=O)Nc1c(Cl)cnn(-c2ccccc2)c1=O	nt	-4%	23%	12%	2%	i
CC(C)CCNC(=S)Nc1ccc([N+](=O)[O-])cc1	?	-47%	?	?	?	?
COc1ccc(/C=C(/C(=O)c2cccs2)N2C=CC=CC2=C(C#N)C#N)cc1	nt	11µM*	?	?	?	?
C=Nc1ccc(/C=C/c2ccnc3ccccc23)cc1	nt	-68%	-10%	nt	nt	nt
CC(C)(C)OC(=O)NCCc1nnc(SCc2ccccc2Cl)o1	5%	-16%	-25%	13%	1%	i
O=C(CCN1C(=O)/C(=C/c2ccccc2Cl)SC1=S)Nc1ccccn1	nt	-30%	-11%	-3%	0%	i
O=C1CCNc2cc3ccccc3cc21	-19%	-42%	?	-21%	16µM*	i
CCc1cnn2c(NCc3ccc[n+]([O-])c3)cc(N3CCCC[C@@H]3CCO)nc12	0.014µM*	nt	nt	nt	nt	nt
COc1ccccc1CNC(=O)c1cc2c(=O)oc3ccc(C)cc3c2s1	-1%	1%	25%	nt	nt	i
COc1ccc(/C=C2\Sc3ccc(C(=O)NC4CC4)cc3N(C)C2=O)cc1OC	nt	-17%	2%	-27%	0%	?
COC(=O)c1ccc(Oc2cc(C)nc(Cl)n2)cc1	nt	12%	33%	-1%	14%	i
COc1ccc(NC(=O)Nc2nnc(N(C)C3CCCCC3)s2)c(OC)c1	nt	-104%	11µM*	nt	nt	nt
Nc1nc(=O)n(C2CC(O)C(CO)O2)cc1F (stereo unspecified)	?	3%	1%	-20%	5.2µM*	?
O=C1c2[nH]nc(-c3ccccc3O)c2C(c2cccc(OCc3ccccc3)c2)N1CCCO (stereo unspecified)	nt	-102%	10µM*	nt	nt	nt
CC(=NNC(=S)N1CCN(c2ccccn2)CC1)c1ccccn1	-22%	2%	0%	-9%	?	i
CC(C)c1ccc(NC(=O)N2CCc3nc(NCc4cccc(Oc5ccccc5)c4)ncc3C2)cc1	-32%	-16%	-18%	?	?	i
CNC(=O)c1c(NC(=O)C2=COCCO2)sc2c1CCN(C(=O)OC)C2	5%	5%	-6%	-2%	0%	i
CC(=O)c1cccc(-c2csc(N3CCC(C(N)=O)CC3)n2)c1	6%	-9%	2%	nt	nt	i
CCOc1ccc(-n2cc(-c3ccccc3)c3c(NCCc4ccccc4)ncnc32)cc1	nt	-35%	-12%	nt	nt	nt
Cc1cc(Nc2cccc(C(F)(F)F)c2)nc2ccc(NC(=O)c3cccnc3)cc12	?	-99%	?	nt	nt	18µM*
SMILES	ATXN2 expr inh	HepG2 tox	TGFb SMAD3 inh	HT1080NT lethal	HT1080 IDH1KD tx	ATXN viability
CN(c1cccc(NC(=O)c2ccc(C(C)(C)C)cc2)c1)S(C)(=O)=O	?	-24%	-1%	23µM*	?	i
Cc1ccc2nccc(/C=C/c3ccc(N(C)C)cc3)c2c1	nt	-24%	1%	nt	nt	nt
CC(C)C[C@H](NC(=O)c1nc[nH]c1C(=O)NC(c1ccccc1)c1ccccc1)C(=O)OCc1ccccc1	-10%	-18%	?	-24%	-28%	?
Cc1ccc(S(=O)(=O)Nc2ccc(NC(=O)Nc3cccc(C(F)(F)F)c3)cc2)cc1	?	18µM*	16µM*	?	?	?
CCc1nc2c(OCc3cc(Cl)cc(Cl)c3)cccn2c1N(C)C(=O)CC(C)C	?	-52%	?	?	?	?
N#CC(C#N)=C1C=CC=CN1/C(=C\c1ccco1)C(=O)c1ccccc1	?	4µM*	2.2µM*	?	?	?
Cc1cccc(N2C(=O)C(Oc3ccc(Cl)cc3Cl)C2C=O)c1C (stereo unspecified)	?	-72%	?	9.2µM*	?	?
Cc1cc(Sc2nnc(N)s2)c2ccccc2n1	?	-101%	7.1µM*	?	?	25µM*
CCCC(=O)NC(c1ccco1)c1cc(Cl)c2cccnc2c1O (stereo unspecified)	25µM*	-17%	-3%	?	10µM*	?
O=C(CCc1nc2ccccc2c(=O)[nH]1)NCCN1C(=O)S/C(=C\c2ccc(OC(F)F)cc2)C1=O	11%	10µM*	4%	-17%	?	i
CC(C)NC(=O)N(C)C[C@H]1Oc2c(NC(=O)Nc3ccc(C(F)(F)F)cc3)cccc2C(=O)N([C@H](C)CO)C[C@@H]1C	-8%	-26%	?	-8%	-11%	?
CCC(C)Sc1cc(-c2nc3cc(C)ccn3c2NC2CCCCC2)ccc1OC (stereo unspecified)	?	-59%	?	21µM*	?	?
OCCN1CCN(c2ncnc3sc(-c4ccccc4)cc23)CC1	-14%	-4%	-4%	18µM*	?	i
COc1ccc2nc(NC(=O)c3cnccn3)sc2c1	-36%	-42%	6%	11µM*	7.9µM*	i
CCC(=O)OCCNc1cc(Sc2nc3ccccc3s2)c2nonc2c1[N+](=O)[O-]	6.3µM*	13µM*	7.9µM*	-58%	2.8µM*	8.9µM*
Cc1noc(-c2ccc(N(C)Cc3ccccc3)c([N+](=O)[O-])c2)n1	37%	-18%	?	nt	nt	i
CCN=C1S/C(=C\c2cc(OCC)c(O)cc2Br)C(=O)N1CC	?	-48%	1%	18µM*	21µM*	?
N#C/C(=N\Nc1ccc(S(=O)(=O)N2CCOCC2)cc1)C(N)=S	16%	-10%	-22%	-21%	-15%	?
CCOC(=O)Cc1ccc(NC(=O)n2ncc3cc(Cl)ccc32)cc1	20µM*	-17%	21%	nt	nt	i

Screening results as filed in PubChem.
